CYP2C9 inh = blocks human cytochrome P450 2C9; P11712; CYP2C9 Supersomes, luciferin-H conversion, luminescence; inhibition, % at 5 µM; actives 20% (n = 96,000); AID 777;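 active = blocking of liver enzyme CYP2C9 beyond about 50% at 5 µM, limit read from the data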
Target sequence (P11712 whole entry, looked up): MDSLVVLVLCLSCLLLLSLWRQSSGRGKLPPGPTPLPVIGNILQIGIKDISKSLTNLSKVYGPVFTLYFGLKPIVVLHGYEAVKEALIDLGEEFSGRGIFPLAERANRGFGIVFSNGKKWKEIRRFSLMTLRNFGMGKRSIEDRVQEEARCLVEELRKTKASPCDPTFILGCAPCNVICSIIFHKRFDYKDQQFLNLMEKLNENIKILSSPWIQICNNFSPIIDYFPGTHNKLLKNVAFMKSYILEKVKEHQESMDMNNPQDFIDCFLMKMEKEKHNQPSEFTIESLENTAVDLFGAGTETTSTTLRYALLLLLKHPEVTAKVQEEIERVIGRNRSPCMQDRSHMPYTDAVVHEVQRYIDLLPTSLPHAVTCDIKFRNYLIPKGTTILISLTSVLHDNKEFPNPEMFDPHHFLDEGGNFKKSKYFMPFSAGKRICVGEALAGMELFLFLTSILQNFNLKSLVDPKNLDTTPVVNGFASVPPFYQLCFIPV
Mac1 fbg inh = blocks human CD11b/CD18 adhesion to fibrinogen; inhibition, % at 10 µM; K562 CD11b/CD18 adhesion to fibrinogen, ATPlite luminescence; Mn2+ added to activate the integrin; actives 0.54% (n = 93,000); P05107+P11215;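 active = primary inhibition of 50% or more at 10 µM, then 40% or more on retest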
CD11b adhes enh = increases human CD11b/CD18 adhesion to fibrinogen. K562 CD11b/CD18 adhesion to fibrinogen, ATPlite luminescence. activation, % at 10 µM. actives 0.07% (n = 93,000). AID 1499;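 active = 10 µM primary screen giving 50% or more activity, confirmed by 40% or more on retest at that dose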
CYP2C19 activ = cytochrome P450 2C19 (human) activation | activation factor at 5 µM | recombinant CYP2C19, luciferin-H EGE luminescence; stronger effect = higher value; 0 = fully inhibited enzyme, 1 = untreated enzyme | AID 1025 | 96,000 tested, under 10 active;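 active = activation factor of at least 2 at 5 µM in the primary screen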;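 also: 0 = wells with 2.5 mM tranylcypromine and 1 = vehicle-only wells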
CYP2C9 act = increases human cytochrome P450 2C9 activity | AID 1024 | actives 1.4% (n = 96,000) | recombinant CYP2C9, luciferin-H conversion, luminescence; stronger effect = higher value; factor 1 = untreated enzyme, 0 = blocked | activation factor at 5 µM;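 active = activation factor of 2 or more for CYP2C9 at a 5 µM dose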;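 also: 0 = sulfaphenazole-blocked wells and 1 = vehicle-only wells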
CYP2C19 inhib = blocks human cytochrome P450 2C19. CYP2C19 Supersomes, luciferin-H EGE luminescence, 30 min. actives 21% (n = 96,000). P33261. inhibition, % at 5 µM;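 active = CYP2C19 inhibition above a set limit at 5 µM in the primary screen, cut at about 50% in these data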;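 also: plate controls were negative control wells for no effect and 2.5 mM tranylcypromine positive control for full effect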
Active calls of the source: *. Shown are actives, neighbours in structure and some others; about 28% of the full set was active somewhere.

What do the screens show for `Cc1cc(C(=O)N2CCN(C(=O)C3CCCO3)CC2)no1` (stereo unspecified)?
CYP2C9 inh: -1; Mac1 fbg inh: -10; CD11b adhes enh: 6; CYP2C19 activ: 1; CYP2C9 act: 1; CYP2C19 inhib: 2

What do the screens show for `CC(=O)CCc1ccc(OCCCCn2cncn2)cc1`?
CYP2C9 inh: 24; Mac1 fbg inh: -5; CD11b adhes enh: -2; CYP2C19 activ: 0.5; CYP2C9 act: 0.8; CYP2C19 inhib: 47

How did CC(C)(C)c1ccc(Cn2nnc3c(=O)[nH]c(C4CCN(C(=O)Cc5cccs5)CC4)nc32)cc1 do in these assays?
CYP2C9 inh: 99*; Mac1 fbg inh: 22; CD11b adhes enh: 14; CYP2C19 activ: 0.1; CYP2C9 act: 0; CYP2C19 inhib: 91*

How did CCOC(=O)C1CCCN(C(=O)c2cnn3c(C(F)F)cc(-c4ccc(C)cc4)nc23)C1 (stereo unspecified) do in these assays?
CYP2C9 inh: 73*; Mac1 fbg inh: -1; CD11b adhes enh: 8; CYP2C19 activ: 0.7; CYP2C9 act: 0.3; CYP2C19 inhib: 28

Results for C/C(=N\NC(=O)c1ccccc1O)C1C(=O)c2ccccc2C1=O ?
CYP2C9 inh: 90*; Mac1 fbg inh: 11; CD11b adhes enh: 7; CYP2C19 activ: 0.6; CYP2C9 act: 0.1; CYP2C19 inhib: 35

Results for Cc1ccc(C(=O)Nc2nc(-c3ccccc3)c(-c3ccccc3)o2)cc1 ?
Mac1 fbg inh: 36; CD11b adhes enh: -1

What do the screens show for `O=C(Cn1c(-c2ccccc2)noc1=O)NCc1ccccc1`?
CYP2C9 inh: -98; Mac1 fbg inh: -6; CD11b adhes enh: -1; CYP2C19 activ: 0.6; CYP2C9 act: 2*; CYP2C19 inhib: 41

Results for CCN(C(=O)c1cc2cccc(OC)c2oc1=O)c1ccccc1 ?
CYP2C9 inh: -20; Mac1 fbg inh: 1; CD11b adhes enh: -5; CYP2C19 activ: 0.6; CYP2C9 act: 1.2; CYP2C19 inhib: 40

What do the screens show for `CCCCn1c(SCC(=O)N2CCCC2)nnc1-c1ccccc1`?
CYP2C9 inh: 1; Mac1 fbg inh: 2; CD11b adhes enh: -3; CYP2C19 activ: 0.5; CYP2C9 act: 1; CYP2C19 inhib: 52*

How did CCC(=O)Nc1cc(-c2nn(CC(=O)N3CCCCC3)c(=O)c3ccccc23)ccc1N1CCOCC1 do in these assays?
CYP2C9 inh: 28; Mac1 fbg inh: -6; CD11b adhes enh: -3; CYP2C19 activ: 0.8; CYP2C9 act: 0.7; CYP2C19 inhib: 15

How did CCCCn1nc2cc(C(=O)N(CC)c3ccc(OC)cc3)ccc2c1OCC do in these assays?
CYP2C9 inh: 75*; Mac1 fbg inh: -15; CD11b adhes enh: 2; CYP2C19 activ: 0.5; CYP2C9 act: 0.3; CYP2C19 inhib: 52*

How did O=C(O)c1ccc(-n2nnnc2SCc2ccccc2)cc1 do in these assays?
CYP2C9 inh: 35; Mac1 fbg inh: 5; CD11b adhes enh: 2; CYP2C19 activ: 1.2; CYP2C9 act: 0.7; CYP2C19 inhib: -24

How did CC(C)CCN(C)C1CCN(S(=O)(=O)c2ccc(F)cc2)CC1 do in these assays?
CYP2C9 inh: 7; Mac1 fbg inh: -12; CD11b adhes enh: 3; CYP2C19 activ: 1; CYP2C9 act: 0.9; CYP2C19 inhib: 3

What do the screens show for `O=C(C1CCC1)N(CCc1ccccc1)Cc1nc2ccccc2c(=O)[nH]1`?
CYP2C9 inh: 85*; Mac1 fbg inh: 64; CD11b adhes enh: -1; CYP2C19 activ: 0.4; CYP2C9 act: 0.1; CYP2C19 inhib: 64*

Results for FC(F)(F)c1ccc(Sc2nnc(-c3cccs3)n2CC2CCCO2)nc1 (stereo unspecified) ?
CYP2C9 inh: 52*; Mac1 fbg inh: -29; CD11b adhes enh: 1; CYP2C19 activ: 0.1; CYP2C9 act: 0.5; CYP2C19 inhib: 91*

Results for CCOC(=O)c1csc(NC(=O)CSc2nnnn2-c2ccc(OC)cc2)n1 ?
CYP2C9 inh: -16; Mac1 fbg inh: -7; CD11b adhes enh: -5; CYP2C19 activ: 1.2; CYP2C9 act: 1.2; CYP2C19 inhib: -16

What do the screens show for `COC(=O)/C(=C/c1c[nH]c2ccccc12)[N+](=O)[O-]`?
CYP2C9 inh: -16; Mac1 fbg inh: 42; CD11b adhes enh: -4; CYP2C19 activ: 1; CYP2C9 act: 1.2; CYP2C19 inhib: -3

What do the screens show for `CC1=CC(C)(C)N2C(=O)C3(C(C#N)=C(N)Oc4cc(O)ccc43)c3cccc1c32` (stereo unspecified)?
CYP2C9 inh: 51*; Mac1 fbg inh: 8; CD11b adhes enh: 2; CYP2C19 activ: 0.7; CYP2C9 act: 0.5; CYP2C19 inhib: 32

What do the screens show for `COc1cc(C(=O)OCC(=O)NC2CCS(=O)(=O)C2)ccc1OCc1c(C)noc1C` (stereo unspecified)?
Mac1 fbg inh: 6; CD11b adhes enh: -1

How did Cc1nn(C)c(Cl)c1NC(=O)OCc1ccc(Cl)cc1Cl do in these assays?
CYP2C9 inh: -14; CYP2C19 activ: 0.3; CYP2C9 act: 1.1; CYP2C19 inhib: 68*

What do the screens show for `COC(=O)c1ccc(/C=N/NC(=O)c2cccc(F)c2)cc1`?
CYP2C9 inh: 7; Mac1 fbg inh: 19; CD11b adhes enh: -1; CYP2C19 activ: 0.9; CYP2C9 act: 0.9; CYP2C19 inhib: 14

What do the screens show for `Cc1cccc(NC(=S)NNC(=O)c2ccccc2OC(F)F)c1`?
CYP2C9 inh: 47; Mac1 fbg inh: -1; CD11b adhes enh: 3; CYP2C19 activ: 0.7; CYP2C9 act: 0.5; CYP2C19 inhib: 33

Results for CCCOc1ccc(C2=NNC(=O)CC2)cc1 ?
Mac1 fbg inh: -20; CD11b adhes enh: 1

What do the screens show for `CCOc1ccc(-c2cc(C(=O)NCCCN3CCN(CC)CC3)c3ccccc3n2)cc1`?
CYP2C9 inh: 19; Mac1 fbg inh: 9; CD11b adhes enh: -1; CYP2C19 activ: 1.1; CYP2C9 act: 0.8; CYP2C19 inhib: -7

Results for CCOC(=O)CSC1=C(C#N)C(c2ccc(Cl)cc2)CC(=O)N1 (stereo unspecified) ?
CYP2C9 inh: 98*; Mac1 fbg inh: 7; CD11b adhes enh: 2; CYP2C19 activ: 0; CYP2C9 act: 0; CYP2C19 inhib: 96*

How did CCOCCCn1c(-c2ccc(Cl)cc2)n[nH]c1=S do in these assays?
CYP2C9 inh: 51*; Mac1 fbg inh: -14; CD11b adhes enh: -1; CYP2C19 activ: 0.2; CYP2C9 act: 0.5; CYP2C19 inhib: 84*

Results for O=C1C2C3CCCC3=C3CCCC3C2C(=O)N1c1ccccc1 (stereo unspecified) ?
CYP2C9 inh: 35; Mac1 fbg inh: 1; CD11b adhes enh: 0; CYP2C19 activ: 0.7; CYP2C9 act: 0.7; CYP2C19 inhib: 33

What do the screens show for `O=c1c2cnn(-c3ccccc3)c2ncn1Cc1ccco1`?
CYP2C9 inh: 50*; Mac1 fbg inh: -5; CD11b adhes enh: -5; CYP2C19 activ: 0.7; CYP2C9 act: 0.5; CYP2C19 inhib: 27

How did COc1cc(CC(=O)OCC(=O)Nc2cccc([N+](=O)[O-])c2)cc(OC)c1OC do in these assays?
Mac1 fbg inh: -8; CD11b adhes enh: 5

Bioassay records as filed in PubChem.
